Measurements published in PubChem BioAssay AID485270 (The Scripps Research Institute Molecular Screening Center, 2010).
Screen size: about 330,000 compounds; about 5,800 (1.8%) were called active. Cut-off read from the data, not from the text of the source: active = inhibition mostly above about 38% (no sharp cut-off); inactive = mostly below about 40%. Shown is part of a subset that was picked to be rich in actives.

These compounds were tested against Orexin/Hypocretin receptor type 1 (Homo sapiens) (UniProt O43613) (assay: blocks the human orexin 1 receptor (AID 485270;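 note: 0% = agonist challenge alone and 100% = reference antagonist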)). Details: OX1R-expressing cells, FRET antagonist read-out; at 6.6 µM; active compounds read high.
Chain of Orexin/Hypocretin receptor type 1 (Homo sapiens) (O43613 whole entry, looked up): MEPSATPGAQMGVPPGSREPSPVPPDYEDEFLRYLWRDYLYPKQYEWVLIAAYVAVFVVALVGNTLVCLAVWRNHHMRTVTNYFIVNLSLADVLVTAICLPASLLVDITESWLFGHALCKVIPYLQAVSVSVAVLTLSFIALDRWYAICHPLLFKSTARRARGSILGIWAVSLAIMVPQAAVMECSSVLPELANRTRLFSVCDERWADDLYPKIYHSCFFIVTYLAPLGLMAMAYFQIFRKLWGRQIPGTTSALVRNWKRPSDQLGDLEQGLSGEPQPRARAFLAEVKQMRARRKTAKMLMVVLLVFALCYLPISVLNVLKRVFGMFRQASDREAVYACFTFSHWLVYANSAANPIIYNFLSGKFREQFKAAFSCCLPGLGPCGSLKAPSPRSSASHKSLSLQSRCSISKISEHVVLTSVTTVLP
`COc1ccc(C(=O)Nc2cc(S(=O)(=O)N3CCCC3)ccc2Cl)cc1` was tested, and the inhibition was 16.2% (inactive). With `CCOc1cccc(/C=C/c2ccc3ccccc3n2)c1OC(C)=O` the inhibition was 58.1% (inactive). With `CN(C(=O)CSc1nnc(-c2n[nH]c3ccccc23)o1)c1ccccc1` the inhibition was 91.9% (active). `COc1ccc(CNC(=O)CNC(=O)c2sc3ccccc3c2Cl)cc1OC` was tested, and the inhibition was 18.2% (inactive). In the case of `N#Cc1nc(-c2cccc3ccccc23)oc1N`, the inhibition is reported as 71.4% (active). `CN(C)C(=O)c1coc2nc3ccccc3nc12` was tested, and the inhibition was 7.78% (inactive). For `CCOC(=O)[C@H]1[C@H]2COc3cc(OC)ccc3[C@@H]2N2C(=O)CN(Cc3ccc(Cl)cc3)C(=O)[C@@]12C`, the inhibition was 7.39% (inactive). `COC(=O)N/N=C/c1c[n+]([O-])c2ccccc2[n+]1[O-]` was tested, and the inhibition was 101% (active). In the case of `Cn1nnc2cc(C(=O)NCCC3=CCCCC3)ccc21`, the inhibition is reported as 20.7% (inactive). For `CN1CN(C)c2ccc([N+](=O)[O-])c3cccc1c23`, the inhibition was 44.5% (active). In the case of `CC(=O)OCCC(C)C`, the inhibition is reported as 3.23% (inactive). In the case of `O=C(CNC(=O)c1ccccc1F)OCC(=O)c1c[nH]c2ccccc12`, the inhibition is reported as 3.49% (inactive). `Cc1cc(NC(=O)CSc2ncc(C(F)(F)F)cc2Cl)no1` was tested, and the inhibition was 0.5% (inactive). `CCC1CCCCN1C(=S)NC(=O)c1ccco1` (configuration not stated) was tested, and the inhibition was 0.14% (inactive). `COc1ccc(-n2c(C)cc(C(=O)CSc3nnc(-c4cccs4)o3)c2C)cc1` was tested, and the inhibition was 39.4% (active). For `CCCCN(C)CCNC(=O)C1CCCN(S(=O)(=O)c2cccc3nsnc23)C1` (configuration not stated), the inhibition was 26.9% (inactive). With `Cc1ccnc(-n2sc3ccccc3c2=O)n1` the inhibition was 15.6% (inactive). In the case of `COc1ccc(/C=C2\SC(=O)N(CCC(=O)NC3CCS(=O)(=O)C3)C2=O)cc1` (configuration not stated), the inhibition is reported as 49.4% (active). With `CCC(=O)N1CCc2cc(S(=O)(=O)CCC(=O)N3CCN(c4ccccc4F)CC3)ccc21` the inhibition was 5.14% (inactive). In the case of `O=C(Cn1cnc2c(OCc3ccccc3)ncnc21)NCCCn1ccnc1`, the inhibition is reported as -0.28% (inactive). In the case of `Cc1ccc(S(=O)(=O)N2[C@@H](c3cccc4ccccc34)C(C(=O)O)=C[C@H]2C(C)(C)C)cc1`, the inhibition is reported as 46.2% (active). For `CCOc1ccc(/C=N/NC(N)=S)cc1`, the inhibition was 27.9% (inactive). With `COc1cccc(CNC(C)C(=O)Nc2ccc(S(=O)(=O)N3CCCC3)cc2)c1` (configuration not stated) the inhibition was 2.03% (inactive). With `CC(C)(C)NC(=O)CN(C(=O)c1ccc(Cl)nc1)c1cccc2ccccc12` the inhibition was 9.37% (inactive). `Cc1ccc(C)c(S(=O)(=O)N2CCN(c3ncnc4sccc34)CC2)c1` was tested, and the inhibition was 28.6% (active). In the case of `CC(C)OCCCNc1ncnc2c1[nH]c1ccc(F)cc12`, the inhibition is reported as 64.8% (active). For `CCC1C(=O)c2ccccc2N(C)C1=O` (configuration not stated), the inhibition was 17.9% (inactive). With `O=C(NCCN1C(=O)S/C(=C\c2cccnc2)C1=O)c1ccc(S(=O)(=O)N2CCCC2)cc1` the inhibition was 41% (inactive). In the case of `N#CC(=C1CCCC1)c1nc(-c2ccc(Cl)cc2)cs1`, the inhibition is reported as 20.1% (inactive). In the case of `Cc1cc(C(C)(C)C)oc1C(=O)N(CC(=O)NC1CCCC1)Cc1ccc(Cl)cc1`, the inhibition is reported as 22.5% (inactive). With `CC(C)C(NC(=O)c1c(F)cccc1F)C(=O)NNC(=O)c1ccccc1` (configuration not stated) the inhibition was 2.8% (inactive). For `O=C(C[C@H]1C[C@H](C(=O)N2CCOCC2)[C@@]2(CCC3CCCC3)c3[nH]c4ccc(Cl)cc4c3CCN2C1=O)NCc1ccco1`, the inhibition was 14.4% (inactive). In the case of `Cc1ccccc1S(=O)(=O)N1[C@@H](c2cccc(Cl)c2)C(C(=O)O)=CC[C@H]1c1ccc(Cl)cc1`, the inhibition is reported as 90.2% (active). For `C=CCC[C@@H](Cc1ccc(F)cc1)C(=O)OC[C@@H](C)NC(=O)[C@H](CC=C)CC(=O)N(CCO)Cc1ccccc1`, the inhibition was 7.32% (inactive). With `COc1ccc(N2CCN(C(CNS(=O)(=O)c3ccc(C)cc3)c3ccccc3)CC2)cc1` (configuration not stated) the inhibition was 6.01% (inactive). With `COc1ccc(CCNC(=O)COC(=O)c2cnc(Cl)c(Cl)c2)cc1` the inhibition was 8.28% (inactive). With `CC1CCN(c2ccc([N+](=O)[O-])cc2C(N)=O)CC1` the inhibition was 65.8% (inactive). With `O=C(COC(=O)COc1cccc(F)c1)NCC1CCCCC1` the inhibition was 4.71% (inactive). For `Cc1ccc2nc3c(cc(C(=O)NCCc4ccccc4)c(=N)n3CC3CCCO3)c(=O)n2c1` (configuration not stated), the inhibition was 57.5% (active). For `Fc1ccc2cnc(-c3ccccc3)cc2c1`, the inhibition was 1.78% (inactive). With `Cc1ccc(NS(=O)(=O)c2ccc(C(C)C)cc2)cc1S(=O)(=O)N1CCOCC1` the inhibition was 1.43% (inactive). `COc1cccc(NC(=O)NCc2ccc(F)cc2)c1` was tested, and the inhibition was -5.5% (inactive). With `CC1CCCCC1NC(=O)CCS(=O)(=O)c1cccc2nonc12` (configuration not stated) the inhibition was 57.3% (active). With `COc1ccc(Cl)cc1NC(=O)COC(=O)c1ccc(Br)o1` the inhibition was 5.94% (inactive). For `Cc1nn(-c2ccccc2)nc1C(=O)OCC(=O)N1CCCCC1C` (configuration not stated), the inhibition was 8.79% (inactive). In the case of `COc1ccc(C)cc1NC(=O)CCS(=O)(=O)c1cccc2nonc12`, the inhibition is reported as 48.1% (inactive). `Cc1cccc(N=Nc2c(C)[nH]n(-c3ccccc3)c2=O)c1` was tested, and the inhibition was 6.48% (inactive). For `CC(C)(C)n1cnnc1Sc1ccc([N+](=O)[O-])cn1`, the inhibition was 36.8% (inactive). In the case of `COc1cccc(CNC(=O)CN2C(=O)NC(Cc3ccccc3)(c3ccccc3)C2=O)c1` (configuration not stated), the inhibition is reported as 40.8% (active). With `CC(C)=CCN1CCN(Cc2cc3ccccc3[nH]2)CC1CCO` (configuration not stated) the inhibition was 7.38% (inactive). In the case of `Cc1cccc(NC(=O)C2CCN(S(=O)(=O)c3cccc4cccnc34)CC2)c1`, the inhibition is reported as 7.8% (inactive). With `O=C(CN1C(=O)NC2(CCOc3ccccc32)C1=O)Nc1cccc([N+](=O)[O-])c1` (configuration not stated) the inhibition was 7.29% (inactive). For `CC1CCCCC12NC(=O)N(CC(=O)N1CCN(c3ccccc3)CC1)C2=O` (configuration not stated), the inhibition was -1.13% (inactive). `O=C(NCCC(=O)N1O[C@@H]2C=C[C@H]1C2)OCC1c2ccccc2-c2ccccc21` was tested, and the inhibition was 7.51% (inactive). `COc1ccc(S(=O)(=O)N(C)C[C@@H]2Oc3ccc(NC(=O)Nc4c(C)noc4C)cc3C(=O)N([C@H](C)CO)C[C@@H]2C)cc1` was tested, and the inhibition was 5.98% (inactive). With `CNC(=O)c1cccc2nc3ccccc3nc12` the inhibition was 61.4% (active). In the case of `CCOc1ccccc1NC(=O)c1cccnc1`, the inhibition is reported as 13% (inactive). In the case of `COc1cccc(N2CCN(C(=O)C3CCCN(S(=O)(=O)c4cnc[nH]4)C3)CC2)c1` (configuration not stated), the inhibition is reported as 4.15% (inactive). With `O=C(COC(=O)c1ccccn1)NNC(=O)c1ccc(Br)cc1` the inhibition was -0.24% (inactive). For `CC(C)(C)OC(=O)C[C@@H]1C/C=C\C[C@@H](CC(=O)N[C@H](CO)Cc2ccccc2)C(=O)NC[C@@H](c2ccccc2)OC1=O`, the inhibition was 8.95% (inactive). In the case of `O=C(CN1C(=O)c2ccc([N+](=O)[O-])cc2C1=O)Nc1nnc(C2CC2)s1`, the inhibition is reported as 21.3% (inactive). For `C=CCC[C@H](Cc1ccc(F)cc1)C(=O)OC[C@@H](NC(=O)[C@@H](CC=C)CC(=O)N[C@H](CO)Cc1ccccc1)C(C)(C)C`, the inhibition was -2.5% (inactive). In the case of `O=C(NCCNc1ccccc1[N+](=O)[O-])c1ccccc1F`, the inhibition is reported as 9.6% (inactive). For `Cc1cc(-c2ccc(C)c(S(=O)(=O)NC(C)Cc3ccco3)c2)on1` (configuration not stated), the inhibition was 46% (active). In the case of `Cc1cc(-c2ccc(C)c(S(=O)(=O)Nc3ccc(S(N)(=O)=O)cc3)c2)on1`, the inhibition is reported as 14.9% (inactive). In the case of `C=CCSc1nsc(NC(=O)Nc2cccc(C(C)=O)c2)n1`, the inhibition is reported as 58.4% (active). With `Cc1noc(C)c1C(=O)OC(C)C(=O)Nc1ccc2c(c1)OCO2` (configuration not stated) the inhibition was 6.68% (inactive). `COC(=O)[C@@]1(C)[C@H]2C(=O)N(Cc3ccccc3)C(=O)[C@H]2[C@H]2CN=C(SCC3CC3)N21` was tested, and the inhibition was 4.86% (inactive). `Cc1c(Br)ccc(NC(=O)COc2ccccc2C(N)=O)c1C` was tested, and the inhibition was 1.89% (inactive). `NS(=O)(=O)c1ccc(CNC(=S)NC(=O)c2ccco2)cc1` was tested, and the inhibition was 4.56% (inactive). For `Cn1c(N)c(C(=O)COC(=O)c2ccc3ccccc3c2)c(=O)n(C)c1=O`, the inhibition was 44.9% (active). With `CC(C)n1cnc2c(NCc3ccccc3)cc(N[C@@H](CO)Cc3ccccc3)cc21` the inhibition was 33.2% (inactive). `Cc1noc(C)c1NC(=O)Nc1ccc2c(c1)C(=O)N([C@H](C)CO)C[C@H](C)[C@@H](CN(C)C(=O)Nc1ccccc1)O2` was tested, and the inhibition was -3.75% (inactive). With `C#CCOCCOCCOCCNc1nc(N2CCN(C(=O)[C@H](CCCN=C(N)N)n3cc(C(N)[C@@H](C)CC)nn3)CC2)nc(N2CCN(C(=O)[C@H](CO)n3cc([C@@H](N)C(C)C)nn3)CC2)n1` (some centres not stated) the inhibition was 1.49% (inactive). For `CC(=O)c1ccc(NC(=O)CSc2nc3ccccc3c(=O)n2CCCN2CCOCC2)cc1`, the inhibition was 3.62% (inactive). With `COc1cc(C(=O)OCc2cc(=O)n3ccsc3n2)ccc1OC(C)C` the inhibition was 8.65% (inactive). `COc1ccc(C2(c3ccc(OC)cc3)NC(=O)N(CC(=O)Nc3cc(C)on3)C2=O)cc1` was tested, and the inhibition was 14% (inactive). With `CCOc1ccc(CCNC(=O)C(CC)n2nc(C)n3c(cc4sccc43)c2=O)cc1OCC` (configuration not stated) the inhibition was 92.1% (active). For `COC(=O)c1ccc(NC(=O)c2ccccc2NS(=O)(=O)c2ccccc2)cc1`, the inhibition was 27% (inactive). For `CCN(C(=O)COC(=O)c1ccccc1O)c1cccc2ccccc12`, the inhibition was 4.23% (inactive). In the case of `CCN(CC)S(=O)(=O)c1ccc(N2CCCC2)c(NC(=O)c2ccc([N+](=O)[O-])o2)c1`, the inhibition is reported as 25.5% (inactive). `COc1cccc(C(=O)OCC(=O)c2[nH]c(C)c(C(C)=O)c2C)c1` was tested, and the inhibition was 12.8% (inactive). For `O=C(NCCC1CCCCN1S(=O)(=O)c1cccs1)C(=O)Nc1ccc(F)cc1F` (configuration not stated), the inhibition was 12.6% (inactive). `O=C1c2ccccc2C(=O)c2c1cccc2N1CCN(Cc2ccccc2)CC1` was tested, and the inhibition was 14.2% (inactive). `O=C1N[C@H](Cc2ccccc2)C(=O)N[C@H]1Cc1cn(S(=O)(=O)c2ccccc2)c2ccccc12` was tested, and the inhibition was 24.8% (inactive). For `CCn1c(O)c(N=NC2=NC(=O)CS2)c2cc(C)ccc21`, the inhibition was 101% (active). With `CC(=O)Nc1ccc(S(=O)(=O)N2CCN(c3ccc([N+](=O)[O-])c(NCCN4CCOCC4)c3)CC2)cc1` the inhibition was 24.8% (inactive).
